Experimental data reported in ChEMBL document CHEMBL3988442, “University of Dundee, Small-Polar-MMV Screening Library” (2021).
In all, about 48,000 compounds went through this assay and about 13,000 (27%) showed an effect of 50% or more. The list shows a part of the results.

system: Wolbachia pipientis; assay: Anti-Wolbachia Cell-Based Screen; assay type: functional; set-up: scale not given: in the data most compounds retested in dose-response had high values; conditions: 5 µM

SMILES	Percent Effect [%]
CN(C)C(Cn1ccnc1-c1ccccc1C(=O)O)c1ccccc1Cl (centres undefined)	-23.61
Cc1cc(-c2nnn(CCC(N)=O)n2)ccc1F	-8.55
CC(C)CN(Cc1ccc(O)c(C(=O)O)c1)Cc1ccccn1	-5.995
O=C(NCc1ccccc1)N1CCC2(CC(=O)N(c3ccccc3)C2)C1 (centres undefined)	115.5
CCn1cc(N)c(-c2nnc3n2CCCC3)n1	106
Cc1n[nH]c(C)c1S(=O)(=O)N1CCC(Oc2ccccc2F)CC1	121.8
CN(C)C(=O)N1CCN(C(=O)c2ccccc2)CC2(CNC(=O)C2)C1 (centres undefined)	9.343
CN1CC[C@H]2CN(C(=O)c3ccc4sc5c(c4c3)CCNC5=O)C[C@H]21	3.711
COc1ncccc1CNC(=O)c1cccnc1O	-6.886
CN(C)C(=O)N1CCN(Cc2noc(Cc3ccccc3)n2)CC1	-7.499
Cc1cc(NC(C)C(=O)N2CCN(c3ncccn3)CC2)ccc1F (centres undefined)	-7.766
CC1(C)CN(CC(F)(F)F)CCN1CC(N)=O	0.007489
CC1CCCN1C1CCN(C(=O)c2cccc(F)c2)CC1 (centres undefined)	1.778
COc1ccccc1C(=O)N1CCCC1c1nncn1CC(C)C (centres undefined)	2.233
Cc1nc(C)c(C(=O)N2Cc3cc(F)ccc3CC2C)o1 (centres undefined)	-9.907
Cn1ncnc1-c1ccnc(NCCCc2ccncc2)n1	-3.782
COc1cccc(Cl)c1C(C(=O)O)N(C)Cc1c(C)n[nH]c1C (centres undefined)	-23.52
Cc1cnn(C2CCCN(C(=O)c3ccnc(-n4cncn4)c3)C2)c1 (centres undefined)	91.3
Cc1ccccc1OC(C(=O)N1CCC2(CC1)CN(C)C(=O)O2)C(C)C (centres undefined)	-8.932
O=C(NCc1ccccc1)N1CCC(Oc2ncccc2Br)CC1	-0.9975
COc1ccc(S(=O)(=O)NC(=O)c2cscn2)cc1C	-8.824
CCc1nc(CNCC2CCCN2c2cc(NC)ncn2)cs1 (centres undefined)	9.196
CCC(=O)NCC(=O)NCc1cc(Br)ccc1OC(F)F	6.284
Cc1nc(C2CCCN(C(=O)c3cccc(S(C)(=O)=O)c3)C2)no1 (centres undefined)	8.734
Cc1nccnc1CCC1COCCN1C(=O)CCc1c(C)noc1C (centres undefined)	121.1

SMILES	Percent Effect [%]
Cc1nc(CN2CCC3(CC2)C(=O)N(C)CCN3C)cs1.O=C(O)C(F)(F)F.O=C(O)C(F)(F)F.O=C(O)C(F)(F)F	99.41
Cc1cc(C)n(CC(C)NC(=O)C(C)(C)c2ccccc2F)n1 (centres undefined)	6.546
COCCN1CCC(CN(CC2CCCO2)C(=O)CNC(C)=O)CC1 (centres undefined)	106.5
Cc1ccnc(NCCSc2nccn2C)n1	-1.785
Cc1cc(C)c(CNC(=O)NCCNc2cnccn2)c(=O)[nH]1	6.343
CCN1C[C@H]2CCN(c3ncccn3)CC[C@H]2S1(=O)=O	3.931
CN(C)C(=O)CN1CCN(c2ccnc3c(F)ccc(F)c23)CC1	6.891
CC(C)[C@H]1CN(Cc2c[nH]cn2)C[C@@H]1NC(=O)CC1CCC1	-5.041
OC(CN1CCN(CC(F)F)CC1)c1ccc(Br)cc1 (centres undefined)	2.807
COc1ccc(NC(=O)Cn2nc(C)ccc2=O)cc1OC	11.2
COC(=O)c1cccc(-c2c[nH]c(C)n2)c1	-9.245
CCn1ccc(NC(=O)CCc2c(C)nn(C)c2C)n1	89.06
CSC1(CNC(=O)NC(C)c2ccc(F)cc2)CCOCC1 (centres undefined)	-5.884
CS(=O)(=O)NC1CCN(Cc2ccc(OCc3ccccn3)cc2)CC1	-10.21
O=C1CC2(CCN(CCO)CC2)CN1Cc1cc(F)cc(F)c1	-5.03
CCn1nc(C)cc1C(=O)NCc1noc(C(C)(C)C)n1	104.1
COc1ccc(C)cc1CC(=O)NS(=O)(=O)c1ccc(C(N)=O)cc1	115.9
c1cc(CNCc2cccc3c2OCCO3)cc(Cn2cncn2)c1	82.82
CCc1nccn1-c1cccc(C2CCCN(C3CCCCC3)C2)n1 (centres undefined)	96.78
C[C@]1(O)CN(Cc2ccc(C(=O)O)cc2)CC[C@@H]1Oc1cccc(F)c1	71.72
CN(C)CC(=O)N1CCc2ncnc(-c3ccsc3)c2CC1	-2.469
CNCCN1C(=O)CC[C@H]2CN(c3ncc(F)cn3)CC[C@H]21	-2.163
COCCn1c(=O)n(Cc2cccc(F)c2F)c2cc(C(=O)O)ccc21	-6.581
Cc1cccc(-n2nc(CC(C)C)nc2CCCC(N)=O)c1	10.56
CN(Cc1c(F)cccc1Cl)C(=O)CN(C)C1CCc2ccccc21 (centres undefined)	-6.423

SMILES	Percent Effect [%]
CNC(=O)[C@@H](c1ccccc1)N1CCC[C@H]1C(=O)NCc1ccccn1.Cl.Cl	-0.04544
O=C(c1ccccn1)N1CCCC(c2nccn2CC2CCC2)C1 (centres undefined)	7.496
CN(C)c1ncccc1CNS(=O)(=O)c1c(F)cccc1F	108
N#Cc1ccc(F)c(CN2CCCC2Cn2cnc3ccccc32)c1 (centres undefined)	-5.507
CN(C)CCN1CCOCC2(C1)CN(Cc1nccs1)CCO2.O=C(O)C(F)(F)F.O=C(O)C(F)(F)F.O=C(O)C(F)(F)F (centres undefined)	-2.784
COc1cccc(CN2CCC3(CC2)CCN(c2ncc(F)cn2)C3)c1.O=C(O)C(F)(F)F	3.548
COc1ccccc1C1CNC(=O)c2nc(-c3ncc[nH]3)[nH]c2C1 (centres undefined)	-17.95
O=C(c1cn(-c2cc(N3CCOCC3)ncn2)cn1)N1CCSCC1	-13.27
CN(CC(=O)Nc1cc(C(F)(F)F)c[nH]c1=O)Cc1ccccc1	-11.84
CCCS(=O)(=O)N1C[C@@H]2CN(Cc3ccco3)CCO[C@@H]2C1.O=C(O)C(F)(F)F	4.107
Cc1cnccc1CNCc1ccc(OC23CCCN(CC2)C3)cc1 (centres undefined)	106.9
C[C@@H]1CN(C2CCN(Cc3nn(C)c4cccc(Cl)c34)CC2)C[C@H](C)O1	24.58
COCCCNC(=O)COc1ccccc1C(F)(F)F	10.69
O=C(O)c1cccc(CC2CCN(c3ncccn3)CC2)c1	-1.664
CCNC(=O)NC1CCN(c2ccc(S(=O)(=O)CC)cc2)CC1	-0.338
CN1CCC2(CCCN(C(=O)c3cncn3C)C2)CC1.O=C(O)C(F)(F)F	-6.177
Cn1c(CCCNC(=O)Nc2cn[nH]c2)nc2ccccc21	-21.13
COCC1CN(Cc2ccncc2)Cc2nn(CC3CC3)cc21.O=C(O)C(F)(F)F.O=C(O)C(F)(F)F (centres undefined)	-9.02
COCCOc1ccccc1C(=O)Nc1c(C)cnn1CC1CC1	0.1744
Cc1cnc(C(=O)N2C[C@H]3CN(Cc4nccs4)C[C@H]3C2)cn1	103.8
CNC(=O)COc1ccc(CNc2cncc(-n3cccn3)n2)cc1	94.6
CC(C)c1ncc2c(n1)CN(c1ncnc3[nH]ccc13)CC2	96.63
CCC(=O)Nc1cccc(OCC(=O)N[C@@H]2C[C@H]3CC[C@@H]2C3)c1	110
CC(C)N1CCC(C(=O)N2CCc3c(nc(CC4CC4)[nH]c3=O)C2)CC1	-3.187
CN(C)C(=O)CNC(CC(F)(F)F)c1ccc(Cl)cc1 (centres undefined)	1.329

SMILES	Percent Effect [%]
CC(C)c1noc(C(C)N2CCN(Cc3nc4ccccc4[nH]3)CC2)n1 (centres undefined)	-18.96
C=C(C)COc1cccc(C(=O)N(CC)Cc2noc(C)n2)c1	-33.22
O=C(OCc1cccc(F)c1)c1cccc(C(=O)N2CCCC2)n1	-9.061
O=C(c1ccccn1)N1Cc2nccn2CC(COc2cccnc2)C1 (centres undefined)	-5.974
COc1cccc2c1CCN(C(=O)NCCc1nccn1C)C2	2.215
O=C(CC1CC1)N1CCCC2(CCC(=O)N2CC2CC2)CC1 (centres undefined)	113.9
O=C([C@H]1CCCO1)N1CC[C@H](O)[C@@H]1Cc1cccnc1	104.4
Cn1ccc(C(=O)Nc2nc(-c3ccc(Cl)cc3)n[nH]2)cc1=O	5.787
CCOC(C)c1noc(CN2CCN(c3nnc(C)s3)CC2)n1 (centres undefined)	-0.8403
CCCOc1ccc2ccccc2c1CN1CC[C@@]2(O)CCNC[C@H]2C1	3.118
O=C(c1cnccn1)N1CCCC(Cn2cc(C3CCCC3)nn2)C1 (centres undefined)	-14.19
CCOCc1nn(C)c2c1CN(C(=O)c1ccno1)CC2	-1.809
Cc1ccc(-c2cc(CNCCn3cc(C)cn3)on2)cc1	-23.87
C=Cn1ncc(CN2C[C@@H]3C[C@@H](O)CN3C[C@H]2Cc2ccccc2)c1C	130.9
Cc1noc(C2(C)CCCN(C(=O)C(C)C)C2)n1 (centres undefined)	123
c1csc(-c2nc(CN3CCOC(Cn4cccn4)C3)cs2)c1 (centres undefined)	96.48
O=C1CC[C@H]2CN(c3ncc(F)cn3)CC[C@H]2N1CCc1ccccn1	-8.563
O=C(c1cc(Cl)c2c(c1)OCO2)N1CCCC(n2ccnc2)C1 (centres undefined)	1.53
Cc1ccnc(N2CCN(Cc3ccccc3)CC(O)C2)c1 (centres undefined)	10.83
COCCCNc1c(-c2ccc(C)cc2)c(=O)c1=O	103
CC(C)(C)NC(=O)CNC(=O)CCc1ccccc1Br	12.72
CCCn1nc2c(cc1=O)CN(Cc1nc(CCOC)no1)CC2	3.931
CCCNC(=O)C(C)Nc1ccn(Cc2ccccn2)n1 (centres undefined)	6.912
Cc1c[nH]c(CN2CCCCC2CCn2ccnc2C)c(C)c1=O (centres undefined)	-47.12
